Experimental findings from PubChem BioAssay (EPA / NIEHS) are described below.

The structures appear in SMILES notation. “And” between values parts separate entries of the source, which are not always exact repeats. Equal values may be shown once. The source holds several records for some structures; these can differ, active in one and inactive in another. The source made the active and inactive calls. How the source made its calls: active means hit-call score of the fitted dose curve at least 0.9, where 1 is the maximum; inactive means score below 0.9.

Read-out in this assay: Interferon-inducible T-cell alpha chemoattractant (ITAC), CXCL11 (gene 6373)
The experiment in a line: BSK_hDFCGF_ITAC: BioMAP Diversity Plus: hDFCGF Assay for Interferon-inducible T-cell alpha chemoattractant (ITAC) Biomarker Activity (AID 2284251). As to conditions: primary human foreskin fibroblasts. As to the method: BSK_hDFCGF is a cell-based, multiplexed-readout assay that uses foreskin fibroblast, a human skin primary cell, with measurements taken at 24 hours after chemical dosing in a 96-well plate.BSK_hDFCGF_ITAC is an assay component measured in the BSK_hDFCGF assay. It measures I-TAC antibody related to regulation of gene expression using ELISA technology.Data from the assay component BSK_hDFCGF_ITAC was analyzed at the endpoint, BSK_hDFCGF_ITAC, in the positive analysis fitting direction relative to DMSO as the negative control and baseline of activity. Using a type of binding reporter, gain or loss-of-signal activity can be used to understand protein changes. To generalize the intended target to other relatable targets, this assay endpoint is annotated to the 'cytokine' intended target family, where the subfamily is 'chemotactic factor'.
The levels of cell surface (or secreted, indicated by the prefix "s") biomarker endpoints were measured by ELISA. Overt cytotoxicity to cells in confluent adherent cultures (all systems other than the BT system) was assessed by measuring total protein levels using sulforhodamine B (SRB) staining in parallel cultures at the time of biomarker measurements, indicated as SRB endpoints. For proliferation assays for adherent cell types, individual cell types are cultured at sub-confluence and relative cell numbers quantified by SRB staining at time points optimized for each system (48 h: 3C and CASM3C systems; 72 h: BT and HDF3CGF systems; 96 h: SAg system). SRB was performed by staining cells with 0.1% SRB after fixation with 10% TCA and reading wells at 560 nm.Viability and proliferation of PBMC (T cells) was quantified by Alamar Blue reduction for the SAg and BT systems. For PBMC viability (referred to as PBMC Cytotoxicity within the assay endpoint names), cells were plated (75,000/well in a 96-well plate) and then chemical samples added for 1 h before addition of activators, SEB and TSST-1 (20 ng/mL final concentration each). Cells were incubated for 90 h. Then, Alamar Blue (20 uL/well) (Invitrogen, Cat DAL1100) was added for 6 h, and the plates were read with a fluorescence microplate reader at 546/580 nm (excitation/emission). For PBMC proliferation, cells were plated and activated as above but incubated for only 16 h prior to addition of Alamar Blue. Plates were read after 6 h.
Regarding `CCn1cc(C(=O)O)c(=O)c2ccc(C)nc21`, the outcome was inactive.
Still for that read-out and setting: with `c1ccc(OCCOc2ccccc2)cc1` the entry was “inactive”; with `CCCCN(CCO)CCO`, “inactive”.
The same measure, in the same setting: under `CCCO[Si](OCCC)(OCCC)OCCC` stands “inactive”.
For orientation: AC50 means the midpoint of the concentration-response curve, whichever way the signal moves. Consider `O=C(O)C(F)(F)C(F)(F)C(F)(F)C(F)(F)C(F)(F)C(F)(F)C(F)(F)C(F)F`, for which the result was inactive and the AC50 is 12.9 µM (active).
With `O=C(O)C(F)(F)OC(F)(F)C(F)(F)OC(F)(F)C(F)(F)C(F)(F)C(F)(F)F`, the AC50 was 10.9 µM (active) and 17.6 µM (active).
For the compound `CC(C)CCCC(C)(C)O`, the outcome was inactive.
On the same count and under the same terms, under `O=S(=O)(O)C(F)(F)C(F)(F)OC(F)(F)C(F)(F)F` stands “inactive”; under `CC(C)(CO)CO`, “inactive”; under `C=C(F)C(=O)OC(C(F)(F)F)C(F)(F)F`, “inactive”.
Same read-out and setting: with `C=C(C)C(=O)OCCC(F)(F)C(F)(F)C(F)(F)C(F)(F)C(F)(F)C(F)(F)C(F)(F)C(F)(F)F` the entry was “inactive”.
For `OCC(F)(OC(F)(F)C(F)(OC(F)(F)C(F)(F)C(F)(F)F)C(F)(F)F)C(F)(F)F` (centres undefined), the AC50 was 2.4 µM (active) and 2.03 µM (active).
Take `CC(=O)c1ccc(C)cc1`: the outcome was inactive.
